FLuc modulator = inhibits or activates purified firefly luciferase, miR-21 counter-screen; P08659; purified FLuc, Km substrates, luminescence inhibition; Potency, µM (doses to about 57.5 µM), usual class: inhibitors; 6.9% of 360,000 active; AID 588342; note: nearly all actives have a fitted effect of over 55% in size
Target sequence (P08659 whole entry, looked up): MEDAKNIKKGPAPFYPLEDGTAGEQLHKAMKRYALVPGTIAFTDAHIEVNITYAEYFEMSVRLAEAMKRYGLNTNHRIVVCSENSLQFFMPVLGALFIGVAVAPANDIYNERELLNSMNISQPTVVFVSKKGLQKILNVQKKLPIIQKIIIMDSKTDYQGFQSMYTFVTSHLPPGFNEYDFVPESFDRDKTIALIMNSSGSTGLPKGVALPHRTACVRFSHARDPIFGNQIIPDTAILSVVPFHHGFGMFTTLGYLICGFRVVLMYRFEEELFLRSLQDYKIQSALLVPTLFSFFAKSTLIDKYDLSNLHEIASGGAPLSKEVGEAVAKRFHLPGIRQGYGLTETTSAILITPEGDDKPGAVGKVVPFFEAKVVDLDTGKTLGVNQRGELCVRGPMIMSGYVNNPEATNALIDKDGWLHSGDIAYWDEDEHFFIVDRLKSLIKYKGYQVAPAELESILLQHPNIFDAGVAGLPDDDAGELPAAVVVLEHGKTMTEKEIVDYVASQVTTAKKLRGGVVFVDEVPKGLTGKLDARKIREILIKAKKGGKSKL
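Biochemical qHTS of compounds, final roughly 60 µM downward over six points, against 10 nM purified firefly luciferase using Km concentrations of substrates (10 uM D-luciferin, 10 uM ATP) in Tris acetate pH 7.5 buffer; luminescence output.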
SMN2 splice up = SMN2 splice variant enhancement; HEK293 SMN2-luciferase splicing reporter, luminescence, 30-36 h; Potency, µM (top dose mostly 46.1 µM), most hits filed as activators; 2.8% of 210,000 active; note: nearly all actives have a fitted effect of over 55% in size
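HEK293 cells carry an SMN2 […]–luciferase reporter in which exon 7 inclusion puts luciferase in frame. Cells were plated 10-12 h before compound addition, then incubated 30-36 h at 37C. ONE-Glo luminescence was read; sodium butyrate at 4.5 mM final served as control.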
Rab9 promoter act = activators of Rab9 promoter; 2.8% of 320,000 active; Potency, µM (highest dose often 9.22 µM), actives largely listed as activators; Huh7 Rab9 promoter-luciferase reporter, luminescence, 24 h; note: nearly all actives have a fitted effect of over 60% in size
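Stable Rab9-luc Huh7, 1500 cells/well, 2 h settle; cmpd in DMSO, 24 h, 37 °C/5% CO2; luciferase reagent 10 min RT; luminescence.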
ELG1 genotoxic = genotoxicity induction in ELG1-luciferase HEK293T cells; AID 504466; Potency, µM (titrated, usually from 46 µM), most hits filed as activators; 1.3% of 330,000 active; HEK293T ELG1-luciferase reporter, luminescence, 16 h; note: nearly all actives have a fitted effect of over 60% in size
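Reporter readout depends on ELG1 protein level, which increases with genetic stress. After 16 hr compound exposure at 37 °C, luciferase activity was quantified using ONE-Glo.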
ELG1 repair inh = inhibitors of ELG1-dependent DNA repair in HEK293T cells | HEK293T ELG1-luciferase reporter, luminescence, 16 h; DNA damage induced by 5-fluorouridine | 2.3% of 330,000 active | AID 504467 | Potency, µM (titrated, usually from 46.1 µM), usual class: inhibitors; note: nearly all actives have a fitted effect of over 55% in size
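Overnight (16 hr) co-exposure of 2,000 cells/well to 5-fluorouridine and compound at 37 °C preceded detection. Luciferase was quantified via ONE-Glo luminescence; loss of signal denotes inhibition.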
NPC1 promoter act = activates the NPC1 promoter; Huh7 NPC1 promoter luciferase reporter, 24 h; Potency, µM (highest dose often 9.22 µM), actives largely listed as activators; 2.4% of 320,000 active; note: nearly all actives have a fitted effect of over 60% in size
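Luciferase expression driven by the NPC1 promoter was measured in stably transfected Huh7 cells after a 24 h compound incubation, using a luciferase reagent and a luminescence read.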
Numbers stand for hits. The list is not random: actives were taken first. Their share in the collection is about 9.2%. Calls come from the whole dose curve; as a rule, active = well fitted curve in the direction sought with a large enough effect; inconclusive = small, poorly fitted or top-dose-only effect, or another doubt; inactive = no such curve, though single readings can be large; an effect the other way counts as inactive or inconclusive.

How did COc1ccc(N(CC(=O)NCCC2=CCCCC2)S(=O)(=O)c2ccc(C)cc2)cc1OC do in these assays?
FLuc modulator: inactive; SMN2 splice up: inactive; Rab9 promoter act: inactive; ELG1 genotoxic: inactive; ELG1 repair inh: 15µM; NPC1 promoter act: inactive

How did O=C(N/N=C/c1ccoc1)c1ccccc1 do in these assays?
FLuc modulator: 26.9µM; Rab9 promoter act: inactive; ELG1 genotoxic: inconclusive; ELG1 repair inh: inconclusive; NPC1 promoter act: inactive

Results for O=C(/C=C/c1ccco1)Nc1ccc(F)cc1 ?
FLuc modulator: 13µM; Rab9 promoter act: 4µM; NPC1 promoter act: 4µM

Results for Cc1[nH]c2ccccc2c1C(=O)C(=O)NC1CC1 ?
FLuc modulator: 9.5µM; Rab9 promoter act: 1.3µM; ELG1 genotoxic: inconclusive; ELG1 repair inh: inconclusive; NPC1 promoter act: inconclusive

Results for Cc1ccc(O)c(-c2ccnc3cc(-c4ccc(Cl)cc4)nn23)c1 ?
FLuc modulator: inactive; SMN2 splice up: inactive

How did COc1ccc(C)cc1Nc1ncnc2c1c(-c1ccccc1)cn2-c1ccc(C)cc1 do in these assays?
FLuc modulator: inactive

How did COc1ccc(OC)c(C(=O)COC(=O)c2cccnc2SC)c1 do in these assays?
FLuc modulator: inactive; Rab9 promoter act: inactive; ELG1 genotoxic: inactive; ELG1 repair inh: inactive; NPC1 promoter act: inactive

How did Brc1ccc(-c2nnc(SCCC3OCCCO3)o2)cc1 do in these assays?
FLuc modulator: 15µM; SMN2 splice up: inactive; Rab9 promoter act: inactive; ELG1 genotoxic: inactive; ELG1 repair inh: inconclusive; NPC1 promoter act: inactive

Results for COc1ccc2c(C)c(CC(=O)NCCc3ccccc3)c(=O)oc2c1OC ?
FLuc modulator: inactive; SMN2 splice up: inactive

Results for CC(C)(C)c1csc(NC(=O)c2ccc(Br)o2)n1 ?
FLuc modulator: 26.9µM; Rab9 promoter act: inconclusive; ELG1 genotoxic: inactive; ELG1 repair inh: inconclusive; NPC1 promoter act: inconclusive

What do the screens show for `Cc1cc(CNC(=O)c2cccc(OC3CCN(S(=O)(=O)N(C)C)CC3)c2)on1`?
FLuc modulator: 15µM; Rab9 promoter act: inconclusive; ELG1 genotoxic: inactive; ELG1 repair inh: inconclusive; NPC1 promoter act: 3.5µM

What do the screens show for `COc1cc(C(=O)N[C@H](C(=O)OCC(=O)NC2CCCCCC2)C(C)C)cc(OC)c1OC`?
ELG1 genotoxic: inactive; ELG1 repair inh: inconclusive

How did CC(C)C(=O)Nc1ccc(-c2nc3ncccc3o2)cc1 do in these assays?
FLuc modulator: 4.3µM; Rab9 promoter act: 0.5µM; ELG1 genotoxic: inconclusive; ELG1 repair inh: inconclusive; NPC1 promoter act: 0.5µM

How did Cc1ccc(S(=O)(=O)N2CCOCC2)cc1C(=O)OCC(=O)N(Cc1ccccc1)C(C)C do in these assays?
FLuc modulator: inactive; Rab9 promoter act: inactive; ELG1 genotoxic: inactive; ELG1 repair inh: 21µM; NPC1 promoter act: inactive

Results for O=C(NCC(=O)N1CCCCC1)c1ccc(Cl)cc1Cl ?
FLuc modulator: 19µM; SMN2 splice up: inconclusive; Rab9 promoter act: 4µM; ELG1 genotoxic: 16µM; ELG1 repair inh: inconclusive; NPC1 promoter act: inconclusive

What do the screens show for `CC(C)(C)OC(=O)N1CCC(c2c(C(=O)NCCCN3CCc4ccccc4C3)cnn2-c2ccccc2)CC1`?
FLuc modulator: inactive

How did N#CC1(NC(=O)Cn2cc(C(F)(F)F)cc(Cl)c2=O)CCCCC1 do in these assays?
FLuc modulator: inactive; Rab9 promoter act: inactive; ELG1 genotoxic: inactive; ELG1 repair inh: inactive; NPC1 promoter act: inactive

Results for O=C(COC(=O)c1cccnc1Cl)c1cccc(Cl)c1 ?
FLuc modulator: 13µM; SMN2 splice up: inactive; Rab9 promoter act: inactive; ELG1 genotoxic: inactive; ELG1 repair inh: inconclusive; NPC1 promoter act: inactive

How did COc1ccc(C)cc1-n1nnnc1SCc1csc(C)n1 do in these assays?
FLuc modulator: inactive; SMN2 splice up: inactive; Rab9 promoter act: inconclusive; ELG1 genotoxic: inactive; ELG1 repair inh: inactive; NPC1 promoter act: inactive

How did O=C(/C=C/Nc1cccc(F)c1)c1ccco1 do in these assays?
FLuc modulator: 2.1µM; SMN2 splice up: 13µM; Rab9 promoter act: 2.5µM; ELG1 genotoxic: 3.2µM; ELG1 repair inh: inconclusive; NPC1 promoter act: inconclusive

Results for Cc1c(Cl)cccc1NC(=O)c1oc2ccc(S(=O)(=O)N3CCC4(CC3)OCCO4)cc2c1C ?
FLuc modulator: inactive

What do the screens show for `CCc1ccc(N2Cc3ccccc3C2)cc1`?
FLuc modulator: 6.01µM; Rab9 promoter act: 3.55µM; ELG1 genotoxic: inconclusive; ELG1 repair inh: inconclusive; NPC1 promoter act: 2.82µM

How did Cn1c(NC(=O)c2cccnc2)nc2ccccc21 do in these assays?
FLuc modulator: inconclusive; SMN2 splice up: 13µM; Rab9 promoter act: 3.5µM; ELG1 genotoxic: inactive; ELG1 repair inh: inconclusive; NPC1 promoter act: 3.2µM

What do the screens show for `C/C=C/C(=O)Nc1nnc(C2CCCCC2)s1`?
FLuc modulator: 27µM; Rab9 promoter act: inactive; ELG1 genotoxic: inactive; ELG1 repair inh: inactive; NPC1 promoter act: inactive

How did Cc1ccc(C(=O)Nc2nnc(SCc3cc(=O)c4c(C)ccc(C)c4[nH]3)s2)cc1 do in these assays?
FLuc modulator: inactive

How did Cc1ccc(-c2noc(COC(=O)c3ccco3)n2)cc1 do in these assays?
FLuc modulator: 9.5µM; Rab9 promoter act: inactive; ELG1 genotoxic: inactive; ELG1 repair inh: inconclusive; NPC1 promoter act: inactive

What do the screens show for `Cc1cc(NC(=O)CSc2nc3c(cc2C#N)CCCC3)no1`?
FLuc modulator: inconclusive; SMN2 splice up: 4µM; Rab9 promoter act: 1.6µM; ELG1 genotoxic: inconclusive; ELG1 repair inh: inconclusive; NPC1 promoter act: 2.5µM

How did Cn1nc(C(F)(F)F)c(C#N)c1N1CCN(c2ccccc2)CC1 do in these assays?
FLuc modulator: inactive; SMN2 splice up: inactive; Rab9 promoter act: inactive; ELG1 genotoxic: inactive; ELG1 repair inh: 9.2µM; NPC1 promoter act: inactive

What do the screens show for `Cc1ccc(C(=O)NC2(C(F)(F)F)N=C(c3ccccc3)N(Cc3ccccc3)C2=O)cc1` (stereo not drawn)?
FLuc modulator: inactive; SMN2 splice up: inactive

How did CCN(CC)c1ccc(/C=N/NC(=O)c2cccc(N3CCCC3=O)c2)cc1 do in these assays?
FLuc modulator: 15µM; SMN2 splice up: inactive; Rab9 promoter act: inactive; ELG1 genotoxic: inactive; ELG1 repair inh: inconclusive; NPC1 promoter act: inactive

What do the screens show for `Cc1ccccc1CN1C(=O)c2ccccc2S(=O)c2ccc(C(=O)NCc3ccccc3)cc21` (stereo not drawn)?
FLuc modulator: inactive

Results for CCN(CC)CCNC(=O)C1(O)c2cc(Br)ccc2NC(=O)N1c1c(F)cccc1F (stereo not drawn) ?
FLuc modulator: inactive; Rab9 promoter act: inactive; ELG1 genotoxic: inactive; ELG1 repair inh: inactive; NPC1 promoter act: inactive

Screening results as filed in PubChem BioAssay.
